Data from PubChem BioAssay (NCATS).
Records with an inconclusive call do not appear. Where a call stands in place of a potency, no number is given. Calls of active or inactive are those of the source. Calls follow the shape of the full dose curve.

Assays:
[1] = Primary qHTS for Huh7 cytotoxicity: counterscreen for inhibitors of MERS-S pseudotyped particle cell entry (AID 1479147); conditions: outcome: dose series up to 57.1 µM unless noted
[2] = Primary qHTS for inhibitors of MERS-S pseudo-typed particle cell entry (AID 1479149); conditions: outcome: dose series up to 57.1 µM unless noted; also: nearly all actives have a fitted effect of over 60% in size
[3] = Primary qHTS for Vero E6 cytotoxicity: counterscreen for inhibitors of SARS-S pseudo-typed particle cell entry (AID 1479150); conditions: outcome: dose series up to 57.1 µM unless noted
[4] = Cytotoxicity counterscreen for inhibitors of SARS-CoV-2 cell entry (AID 1645845); conditions: outcome: dose series up to 57.1 µM unless noted; also: nearly all actives have a fitted effect of over 50% in size
How it was run: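 Counterscreen run in the same HEK293-ACE2 line as the pseudotyped-particle entry assay, without particles. Viability after 48 h at 37 C was read as ATP luminescence, scaled between cell-containing and cell-free wells.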

[5] = Primary qHTS to identify inhibitors of SARS-CoV-2 cell entry (AID 1645846); conditions: SARS-CoV-2 pseudovirus cell entry assay, luminescence; activity change, negative = inhibition: at 57.1 µM (top of the series) unless noted; also: nearly all actives have a fitted effect of over 45% in size
How it was run: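 Using luciferase-reporting pseudoviruses carrying Wuhan-Hu-1 spike, the screen tracks entry into stably ACE2-expressing cells over 48 hr. Activity is expressed relative to spike particles versus particles lacking any fusion protein.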

Compound	Potency [1]	Potency [2]	Potency [3]	Potency [4]	activity change, negative = inhibition [5]	Potency [5]
Cc1nccn1CCC(C(N)=O)(c1ccccc1)c1ccccc1	inactive	inactive	inactive	inactive	-25.4%	–
COc1cc(C[C@@H]2NCCc3cc(O)c(O)cc32)cc(OC)c1OC	inactive	inactive	inactive	inactive	-18.7%	–
OCc1ccccc1	inactive	inactive	inactive	inactive	3.04%	–
O=C1N=C(N2CCOCC2)CN1c1ccc(Cl)cc1	inactive	inactive	inactive	inactive	-29.2%	–
C/C(=C(/CCO)SSCC1CCCO1)N(C=O)Cc1cnc(C)nc1N (stereo not given)	inactive	inactive	inactive	inactive	-21.7%	–
O=C(O)CCC/C=C\C[C@@H]1[C@@H](/C=C/[C@@H](O)COc2cccc(Cl)c2)[C@H](O)C[C@@H]1O	inactive	inactive	inactive	inactive	–	inactive
CCC(=O)O[C@@H]1CC(=O)O[C@H](C)C/C=C/C=C/[C@@H](O)[C@H](C)C[C@H](CC=O)[C@H](OC2O[C@H](C)[C@@H](O[C@H]3C[C@@](C)(O)[C@@H](OC(=O)CC)[C@H](C)O3)[C@H](N(C)C)[C@H]2O)[C@H]1OC (stereo not given in full)	inactive	inactive	inactive	inactive	-26.3%	–
CN1C2CC[C@@H]1CC(OC(=O)[C@H](CO)c1ccccc1)C2 (stereo not given in full)	inactive	inactive	inactive	inactive	-26.3%	–
Cc1cc(CC(C)C[Si](C)(O[Si](C)(C)C)O[Si](C)(C)C)c(O)c(-n2nc3ccccc3n2)c1 (stereo not given)	inactive	inactive	inactive	inactive	-21.7% [at 19 µM]	–
CCN(CC)CCOc1ccc2nc(N(C)C)sc2c1	inactive	inactive	inactive	inactive	-8.36% [at 114 µM]	–
NC(=O)[C@@H]1C[C@]2(NC(=O)NC2=O)c2cc(F)ccc2O1	inactive	inactive	inactive	inactive	-14.3%	–
COc1cc(/C=C\C(=O)N2CCN(CC(=O)N3CCCC3)CC2)cc(OC)c1OC	inactive	inactive	inactive	inactive	–	inactive
O=C(O)c1cc(=O)c2c3nc4ccccc4oc-3cc(=O)c2[nH]1	inactive	inactive	inactive	inactive	-16.2%	–
CC1(C)S[C@@H]2[C@H](NC(=O)[C@H](NC(=O)N3CCN(S(C)(=O)=O)C3=O)c3ccccc3)C(=O)N2[C@H]1C(=O)O	inactive	inactive	inactive	inactive	-10%	–
CN1C(=O)C[C@@H](C(=O)N[C@@H](Cc2cnc[nH]2)C(=O)N2CCC[C@H]2C(N)=O)NC1=O	inactive	inactive	inactive	inactive	-23.8%	–
CCOC(=O)[C@@H](N)CS	inactive	inactive	inactive	inactive	-29%	–
CCCCCCO[C@@H](C)c1cccc(-c2csc(NC(=O)c3cc(Cl)c(/C=C(\C)C(=O)O)c(Cl)c3)n2)c1OC	inactive	inactive	inactive	inactive	-33.5%	–
COC(=O)[C@H]1[C@H]2C[C@@H]3c4[nH]c5cc(OC)ccc5c4CCN3C[C@H]2C[C@@H](OC(=O)/C=C/c2cc(OC)c(OC)c(OC)c2)[C@@H]1OC	inactive	inactive	inactive	inactive	-22.2% [at 19 µM]	–
